# An excerpt weighted towards active compounds, which were near 6.6% of everything screened.
# KB-3-1 tox – KB-3-1 parental cell cytotoxicity | AID 1347075 | actives 1.4% (n = 400,000) | KB-3-1 viability, CellTiter-Glo ATP luminescence, 72 h | Potency, µM (top dose mostly 46.1 µM), actives largely listed as cytotoxic; also: % is scaled to controls: 0 for no effect and ±100 for the full control effect; nearly all actives have a fitted effect of over 60% in size
#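 Multi-concentration cytotoxicity screen in KB-3-1 cells grown in DMEM lacking phenol red with 10% FBS. After 72 h at 37 °C with compound, ATP-dependent luminescence was recorded.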
# TGFb SMAD3 inh – inhibitors of TGF-b signaling. actives 1.2% (n = 410,000). HepG2 CAGA-GFP TGF-b/SMAD3 reporter, GFP fluorescence, 18 h; TGF-beta stimulated, 500 pg/mL final. Potency, µM (highest dose often 46.1 µM), for the others: top-dose activity, negative = inhibition, actives largely listed as inhibitors; also: % is scaled to controls: 0 for no effect and ±100 for the full control effect; nearly all actives have a fitted effect of over 65% in size
#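 HEPG2 CAGA-GFP reporter cells (1000/well, DMEM with 1% FBS) received compounds, then recombinant TGF-beta at 500 pg/mL final for 18 hours at 37 degrees C. Per-cell GFP summed per well was normalised to unstimulated and stimulated DMSO controls before curve fitting.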
# KB-V1 MDR tox – KB-V1 MDR subline cytotoxicity; KB-V1 MDR cells viability, CellTiter-Glo, 72 h; Potency, µM (titrated, usually from 46.1 µM), usual class: cytotoxic; actives 3.4% (n = 400,000); AID 1347076; also: % is scaled to controls: 0 for no effect and ±100 for the full control effect; nearly all actives have a fitted effect of over 60% in size
#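 Luminescent ATP read-out (CellTiter-Glo, 10 min) measures survival of drug-selected KB-V1 MDR cells after 72 h, 37 degrees C compound exposure. Medium: phenol-red-free DMEM, 10% FBS. Values from fitted concentration-response curves.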
# HepG2 tox – HepG2 cytotoxicity, counter-screen for TGF-b inhibitors | actives 0.76% (n = 410,000) | Potency, µM (top dose mostly 46.1 µM), for inactives: at the highest dose activity change, negative = cytotoxicity, most hits filed as cytotoxic | HepG2 CAGA-GFP viability, ATP luminescence, 18 h
#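 HepG2 CAGA-GFP cells (1000/well, DMEM with 1% FBS) received compound, then TGF-beta at 500 pg/mL final, and were incubated 18 hours at 37 degrees C. Viability was read by CellTiter-Glo luminescence. Media-only wells were set as complete cell-killing and DMSO as no toxicity.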
# HT1080NT lethal – kills 2HG-producing HT-1080-NT fibrosarcoma cells | HT-1080-NT fibrosarcoma viability, CellTiter-Glo ATP luminescence, 48 h | actives 1.6% (n = 360,000) | AID 686970 | Potency, µM (titrated, usually from 46.1 µM), without a hit: at the top dose activity, negative = less viability, actives largely listed as cytotoxic;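 also: NT is the 2HG producing partner of a matched IDH1 knockdown line; 0% = DMSO-treated cells and -100% = media-only wells without cells; nearly all actives have a fitted effect of over 55% in size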
#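 HT-1080-NT fibrosarcoma cells (2HG-overproducing), 750 cells/well in RPMI with 5% FBS, dosed after 2 h and incubated 48 h at 37C. CellTiter-Glo luminescence normalized to DMSO and no-cell wells; concentration-response curves fitted and classed.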
# HT1080 IDH1KD tx – toxicity to HT-1080 IDH1 knockdown cells (counter line); HT-1080 IDH1 knockdown viability, ATP luminescence, 48 h; Potency, µM (titrated, usually from 46.1 µM), for the others: at the highest dose activity, negative = toxicity, most hits filed as cytotoxic; actives 2% (n = 360,000); AID 686971;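 also: 0% = DMSO wells and -100% = cell-free medium wells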
#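 IDH1KD HT-1080 cells, 750/well, RPMI + 5% FBS; compound pinned after 2 h settling; 48 h, 37 °C; CellTiter-Glo luminescence; % activity normalised to DMSO and no-cell wells; curves fitted, classed by r2 and efficacy.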
# * hit, by the source's call; i = inactive; ? = inconclusive; · = not tested or not shown; ! = a repeat was not active. Calls follow the shape of the dose curve; as a rule, active = well fitted curve in the direction sought with a large enough effect; inconclusive = small, poorly fitted or top-dose-only effect, or another doubt; inactive = no such curve, though single readings can be large; an effect the other way counts as inactive or inconclusive. Potency is read from the fitted curve at half-maximal effect.
SMILES,KB-3-1 tox,TGFb SMAD3 inh,KB-V1 MDR tox,HepG2 tox,HT1080NT lethal,HT1080 IDH1KD tx
CN(C)c1ccc(CNc2nc(-c3ccco3)nn2C(=O)c2cccc([N+](=O)[O-])c2)cc1,i,21%,i,-16%,·,·
CCCc1ccc(S(=O)(=O)N2CCN(C(=O)CN3C(=O)NC(C)(C4CC4)C3=O)CC2)cc1 (centres undefined),i,7%,i,0%,5%,10%
Cc1ccccc1-n1nc(CO)c(C(=O)NCc2cccs2)n1,·,-7%,·,-15%,·,·
COc1ccc(-c2nc(NC(=O)C3CCN(c4nc5ccccc5o4)CC3)sc2C)cc1,26µM*,?,i,-28%,?,?
CCN(CC)CCN(C(=O)CCS(=O)(=O)c1ccccc1)c1nc2cc(C)cc(C)c2s1,i,16µM*,i,18µM*,?,?
COc1ccc2c(c1)C(C)=CC(C)(C)N2S(=O)(=O)c1ccc(NC(C)=O)cc1,2.1µM*,?,i,-15%,?,?
Cc1ccc(S(=O)(=O)CCC(=O)c2cccc([N+](=O)[O-])c2)cc1,i,11µM*,i,-67%,?,6.5µM*
CC1(C)O[C@H]2[C@@H](O1)[C@@H](C(=O)Nc1ccccc1C(F)(F)F)O[C@@H]1OC(C)(C)O[C@@H]12,i,-16%,?,0%,·,·
COc1cccc(-c2cc(C(=O)N3CC4(C)CC3CC(C)(C)C4)no2)c1 (centres undefined),i,?,15µM*,-15%,-4%,?
Cc1cccc(CNC(=O)Cn2c(-c3cccs3)cc3ccccc32)c1,i,0%,i,-14%,·,·
O=C(COc1ccc(-c2nnco2)cc1)NCc1ccccc1Cl,i,19%,i,37%,-13%,-13%
CCc1ccccc1OCC(=O)NC1CCCC1,i,1%,13µM*,-4%,16%,9%
CCOc1c2c(c(-c3ccc4c(c3)OCO4)c3cc(OC)c(OC)cc13)C(=O)OC2,1.3µM*,?,?,-40%,·,·
CC(=O)Nc1nc2ccccc2n1Cc1ccc(Cl)cc1,9.2µM*,?,?,-27%,?,16µM*
CC(=O)c1cc2c(cc1NS(=O)(=O)c1ccc(C)cc1)OCCO2,i,5%,16µM*,-2%,?,16µM*
CCOC(=O)c1ccc(N(CCC2CO2)S(=O)(=O)c2ccc(C)cc2)cc1 (centres undefined),i,-11%,21µM*,2%,-2%,-5%
COc1cccc(OC)c1C(=O)OCC(=O)NCC1CCCCC1,i,0%,i,3%,8%,7%
CC(=O)Nc1ccc(-c2ccnc3c2CC(C(=O)NCC2CC2)O3)cc1 (centres undefined),?,6%,i,5%,?,16µM*
CC(=O)C1=C(c2cccc([N+](=O)[O-])c2)N(C(C)=O)n2c(nnc2-c2ccc(C)cc2)S1,·,5%,·,13%,·,·
COc1ccc(S(=O)(=O)Nc2cccc(S(=O)(=O)N3CCCCCC3)c2)cc1,i,-17%,i,12%,-5%,-3%
COc1cccc(NC(=O)/C=C/c2ccco2)c1,i,-21%,?,-41%,-14%,-16%
COc1ccc(C(=O)NCc2nc(-c3cccc(C)c3)no2)cc1OC,·,?,·,-16%,·,·
CCc1ccc(NC(=O)C2CCCN(S(=O)(=O)c3cccc4cccnc34)C2)cc1 (centres undefined),·,10µM*,·,-8%,·,·
CCOC(=O)N(C)c1c(CC)nc2c(OCc3ccccc3)cccn12,i,0%,?,-12%,10%,6%
CCn1c(COc2ccccc2)nnc1SCC(=O)CC(=O)Nc1ccccc1OC,i,1%,i,3%,-5%,1%
SMILES,KB-3-1 tox,TGFb SMAD3 inh,KB-V1 MDR tox,HepG2 tox,HT1080NT lethal,HT1080 IDH1KD tx
CCc1ccc(Nc2n[n+](-c3ccccc3)c(-c3c(Cl)cccc3Cl)s2)cc1,23µM*,7.1µM*,?,-108%,21µM*,?
Cc1ccccc1-c1cc(C(=O)NCc2cccc(Br)c2)nn1CC1CC(c2cccc([N+](=O)[O-])c2)=NO1 (centres undefined),i,0%,i,0%,-7%,-6%
CCc1nc2ccc(C(=O)NCCCn3ccnc3)cn2c1N(C)Cc1cc2ccccc2s1,i,5%,i,-17%,21µM*,?
O=C(NCCN1CCOCC1)c1cc(S(=O)(=O)Nc2ccccc2F)c(Cl)cc1Cl,i,8%,i,3%,7%,-1%
Cc1noc(Cn2c(=O)c3cc4c(cc3n(CC(=O)Nc3ccccc3F)c2=O)OCO4)n1,i,-6%,i,-22%,·,·
Cc1cc(C)c(NC(=O)Cc2ccc(-n3c(C)nc4cccnc43)cc2)c(C)c1,i,13µM*,i,-25%,·,·
NC(=O)c1nsc(C(=O)N(c2ccccc2F)C(C(=O)NCc2ccc(F)cc2)c2ccc(O)cc2)c1N (centres undefined),?,?,i,-13%,16µM*,?
O=C1NC[C@@H](CCCCN2C[C@H](Cc3ccc(O)cc3)N(Cc3ccccc3)C(=O)C2=O)N(Cc2ccccc2)C1=O,i,·,i,·,18%,14%
O=C(Nc1ccc(Cl)c(Cl)c1)Nc1nccs1,4.6µM*,?,4.1µM*,11µM*,?,?
O=C(C[n+]1csc2ccccc21)c1ccc(O)c(O)c1,i,?,i,-6%,·,·
Cc1cccc(N2CCN(C(=O)c3[nH]c(C(F)(F)F)nc3-c3ccccc3)CC2)c1C,2.3µM*,?,?,-6%,?,0.58µM*
COc1ccc(-c2c(-c3cc(OC)c(OC)c(OC)c3)noc2C)cn1,1.6µM*,?,1.6µM*!,-1%,?,1.5µM*
Cc1cc(C)c(NC(=O)CSc2n[nH]c(-c3ccccc3Cl)n2)c(C)c1,i,10%,?,-6%,·,·
O=C(CN1CCN(S(=O)(=O)c2ccc(F)c(Cl)c2)CC1)N1CCc2ccccc21,?,?,3.3µM*,0%,1%,2%
COC(=O)c1ccc(NC(=O)CN(Cc2ccccc2)S(=O)(=O)c2ccc(Cl)cc2)cc1,?,18µM*,?,-22%,·,·
Cc1cccc(Nc2nc(N)nc(-c3oc4ccccc4c3C)n2)c1,?,-28%,21µM*,-26%,?,?
CCC(=O)N1CCC(C)(C(=O)Nc2ccc(OC)c(OC)c2)C1 (centres undefined),i,-5%,i,-2%,14%,5%

# Assay outcomes deposited in PubChem by National Center for Advancing Translational Sciences (NCATS).
